Measurements taken from PubChem BioAssay AID602376 (Johns Hopkins Ion Channel Center, 2012).
Potency and affinity values are given separately. Records with an inconclusive call do not appear. Active and inactive are the calls of the source.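 The calls were made as follows: active = raises choline transporter activity at one or more tested doses and gives a fitted dose-response curve; inconclusive = no clear call, values can overlap the other calls; inactive = no choline transporter activation at any dose, or no curve.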

Target: High affinity choline transporter 1 (Homo sapiens) (UniProt Q9GZV3)
Experiment: CHT activators, dose response, cell-based, 10-point CRC, membrane potential dye (AID 602376)
Conditions: HEK293-CHT, choline-induced membrane potential dye, cells express CHT LV-AA mutant; series mostly up to 67 µM

Chain of High affinity choline transporter 1 (Homo sapiens) (Q9GZV3 whole entry, looked up): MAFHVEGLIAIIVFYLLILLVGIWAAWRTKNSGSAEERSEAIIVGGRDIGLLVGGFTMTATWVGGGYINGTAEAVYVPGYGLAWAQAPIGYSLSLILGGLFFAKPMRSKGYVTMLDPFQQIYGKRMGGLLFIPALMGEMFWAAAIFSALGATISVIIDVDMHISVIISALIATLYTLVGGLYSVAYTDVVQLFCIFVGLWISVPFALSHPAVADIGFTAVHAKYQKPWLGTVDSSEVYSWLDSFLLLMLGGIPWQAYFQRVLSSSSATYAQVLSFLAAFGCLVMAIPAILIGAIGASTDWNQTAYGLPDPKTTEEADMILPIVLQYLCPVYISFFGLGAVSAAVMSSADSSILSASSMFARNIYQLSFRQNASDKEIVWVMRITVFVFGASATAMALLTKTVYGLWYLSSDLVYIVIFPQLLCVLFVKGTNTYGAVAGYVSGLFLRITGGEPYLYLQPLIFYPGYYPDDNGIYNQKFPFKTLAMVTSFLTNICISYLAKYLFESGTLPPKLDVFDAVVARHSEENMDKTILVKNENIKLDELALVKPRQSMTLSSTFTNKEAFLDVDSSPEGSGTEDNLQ

outcome, inactive:
CCc1ccc(CN(C)C(=O)CCc2nc3ccccc3n(-c3ccc(OC)cc3)c2=O)cc1
Cn1c(=O)c2c(nc(CN3CCN(c4cccc(Cl)c4)CC3)n2CCc2ccccc2)n(C)c1=O
CCN1C(=NCc2ccccc2)N[C@@H](c2ccccc2)[C@H](C(=O)OC)[C@H]1C
CCC(C)c1ccccc1N1CC(C(=O)Nc2ccccc2N2CCCC2)CC1=O (configuration not stated)
C=C1CCN(Cc2ccccc2)S(=O)(=O)c2ccccc21
CCCCn1c(=N)n(CC(O)COc2ccccc2)c2ccccc21 (configuration not stated)
O=C(COc1ccccc1)NCC(c1ccco1)N1CCN(c2ccc(F)cc2)CC1 (configuration not stated)
CC1Cc2cc(S(=O)(=O)N3CCN(c4ccccc4F)CC3)ccc2N1C(=O)C1CC1 (configuration not stated)
CCOC(=O)c1c(C)nc2ccccc2c1-c1ccccc1
CC(C)CN(C(=O)CSc1nnc(-c2cccs2)n1N)c1c(N)n(Cc2ccccc2)c(=O)[nH]c1=O
Cc1ccnc2nc(C(=O)Nc3nccs3)nn12
COC(=O)c1sc(NC(=O)C(C)c2ccccc2)nc1C (configuration not stated)
COc1ccc(-c2cc(C(=O)NNC(=O)c3csc(N4CCOCC4)n3)c3ccccc3n2)cc1OC
CCOC(=O)C[C@H]1c2ccccc2S(=O)(=O)N1Cc1cccc(C(F)(F)F)c1
O=C(NC1CCCC1)C(c1ccsc1)N(Cc1ccco1)C(=O)Cc1cccs1 (configuration not stated)
CCC(=O)N(CCC(c1ccc(C)cc1)c1ccco1)Cc1ccco1 (configuration not stated)
CCOc1cc(-c2sc(Nc3cc(C)ccc3OC)n[n+]2-c2ccccc2)ccc1OC
